Our source for the outcome values is PubChem BioAssay AID504843 (Broad Institute, 2011).

Structures are written as SMILES. The campaign covered roughly 1,200 compounds. About 360 (30%) were called active. No rule for the calls is given here. A selection follows. Entries with a potency or affinity are not part of this list.

This experiment can be described thus: bacterial growth inhibition, dose response, counter-screen, BacTiter-Glo luminescence, cherry-picked samples (AID 504843).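 Also: growth measured after 8 h incubation at 30 °C.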 The conditions noted are these: BacTiter-Glo ATP luminescence; series mostly up to 15 µM. On the technique in general: The purpose of a counterscreen is to sort out artefacts and off-target activity.
Turning to `COc1ccc2[nH]c(C(=O)N(C)c3ccc(F)cc3F)cc2c1`, the compound was called inactive. For the compound `O=C(CSc1cn(CCNC(=O)c2c(F)cccc2F)c2ccccc12)NCC1CCCO1` (stereo not given), the result was inactive. With `COc1cccc(NC(=O)CSc2nc3ccccc3c(=O)n2CCCC(=O)NCC2CCCO2)c1` (stereo not given), the compound was classed as inactive.

As to `C=CCn1c(C)cc(C(=O)CSc2nnc3c(Cl)cc(Cl)cn23)c1C`, the result was inactive.

With `CCN(C1CCS(=O)(=O)C1)S(=O)(=O)c1cc(C)ccc1C` (stereo not given), the result was inactive. In the case of `Fc1ccc(-n2c(-c3ccc4ccccc4n3)n[nH]c2=S)cc1Cl`, the compound was classed as inactive.

As to `C=CCOc1cccc(C(=O)N2CCCC(CCC(=O)NCc3ccccc3F)C2)c1` (stereo not given), the call was inactive.

On to `CC(C)c1cc(C(N)=O)c(NC(=O)c2cccc(COc3ccc(Cl)cc3)c2)s1`, for which the result was inactive.

Consider `CC(=O)N1c2ccc(S(=O)(=O)N3CCC(C(=O)N4CCN(c5ccccc5F)CC4)CC3)cc2CC1C` (stereo not given), for which the call was inactive. As to `O=C(CSc1nc2ccccc2c(=O)[nH]1)N1CCN(c2ccccc2F)CC1`, the result was inactive. In the case of `CC(C)c1ccc(C2C(C#N)=C(N)Oc3c2oc(CO)cc3=O)cc1` (stereo not given), the compound was called inactive. `COC(=O)COc1ccc(-n2cnnn2)cc1`: the compound was classed as inactive.

As for `Cc1cccc(N(CC(=O)Nc2cccnc2)S(C)(=O)=O)c1`, the result was inactive.

As for `O=C(Nc1c2c(nn1-c1ccccc1)CS(=O)(=O)C2)c1cccs1`, the compound was called inactive. In the case of `COc1ccc(-c2nc3ccccc3o2)cc1NC(=O)c1ccc(Br)o1`, the call was inactive. Consider `O=C(NNC(=S)Nc1cccc(Cl)c1)c1ccccc1OC(F)F`, for which the result was inactive. With `CC1CC(OC(=O)C(O)c2ccccc2)CC(C)(C)N1C` (stereo not given), the compound was called inactive. On to `CCOc1ccc(-n2c(SCC(=O)O)nc3sc4c(c3c2=O)CCCC4)cc1`, for which the compound was called inactive. As for `NC(=O)NC(=O)CSc1nc2sc(-c3ccccc3)cc2c(=O)n1-c1ccccc1`, the compound was called inactive. `CCNc1nc(NC(C)(C)C)nc(N(CC)n2cnnc2)n1`: the call was inactive. `CCCCS(=O)(=O)N1CCCC(C(=O)Oc2ccc(Cl)cc2)C1` (stereo not given): the outcome was inactive. For `O=C(NCC1CCCO1)C1CCCN(S(=O)(=O)c2ccc(F)cc2)C1` (stereo not given), the outcome was inactive.

On to `COc1ccccc1C(C[N+](=O)[O-])c1c[nH]c2ccccc12` (stereo not given), for which the call was inactive. On to `CCOC(=O)[C@H]1[C@H]2COc3ccc(Cl)cc3[C@@H]2N2C(=O)[C@H](C)NC(=O)[C@@]12C`, for which the result was inactive.

For the compound `O=C(c1ccc(-n2cncn2)c([N+](=O)[O-])c1)N1CCN(S(=O)(=O)c2ccc(Br)cc2)CC1`, the call was inactive. For `CCCC(C(=O)NNC(=O)c1cc(C)oc1C)c1ccccc1` (stereo not given), the call was inactive. In the case of `Cc1cc(C(=O)c2ccccc2)c(NC(=O)CCl)s1`, the result was inactive. `O=C(O)c1ccc(/C=C2\SC(=Nc3ccccc3)N(c3ccccc3)C2=O)cc1`: the compound was called inactive. Regarding `CCC1CCCCN1CCNC(=O)CNS(=O)(=O)c1ccc2nc(C)sc2c1` (stereo not given), the call was inactive. In the case of `Cc1ccccc1NC(=O)NCCN1C(=O)C2C3C=CC(C3)C2C1=O` (stereo not given), the compound was called inactive. Consider `CCOc1ccc(NC(=O)CN2C(=O)/C(=C3\SC(=S)N(C4CCS(=O)(=O)C4)C3=O)c3ccccc32)cc1` (stereo not given), for which the result was inactive. As to `COc1ccc(C(=O)Nc2cnn(Cc3ccc(Cl)cc3)c2)cc1OC`, the result was inactive. On to `COc1cc(C(=O)Oc2cc(C)cc(C)c2)cc(OC)c1OC`, for which the call was inactive.

For the compound `CCOC(=O)CC(NC(=O)c1cccc2c1C(=O)N(Cc1cccnc1)C2)c1ccc(OCC)c(OC)c1` (stereo not given), the call was inactive. With `CCc1ccc(C(C(=O)NC2CCCC2)N(CCOC)C(=O)CCC(=O)Nc2cc(C)on2)cc1` (stereo not given), the compound was classed as inactive. `CCCCCCCCCCCCN1[C@@H](CC(=O)O)c2cc(C(F)(F)F)ccc2S1(=O)=O`: the call was inactive.

For `O=C(NCCCN1CCOCC1)c1cc2cc(Br)ccc2oc1=O`, the call was inactive. Turning to `Cc1c(OCC(=O)NCCCN2CCOCC2)ccc2c1oc(=O)c1ccccc12`, the call was inactive. As to `COc1cccc(C2CC(c3cccc(OC)c3)n3nc(N)nc3N2)c1` (stereo not given), the result was inactive. The result for `CC(=O)c1ccc(NC(=S)NC(C)c2ccc(Cl)cc2Cl)cc1` (stereo not given) reads “inactive”; that for `Cc1ccc(NC(=O)C(c2ccc(Cl)cc2)N2CCCCC2)cc1` (stereo not given), “inactive”.

Turning to `CCc1ncc(C)nc1CC`, the outcome was inactive.

Regarding `CN1CCN(C(=S)c2cn(Cc3ccc(Br)cc3)c3ccccc23)CC1`, the outcome was inactive. Under `Cc1nn(-c2ccccc2)c(Cl)c1/C=N/NC(=O)c1ccn[nH]1` stands “inactive”; under `Cc1nn(-c2ccccc2)c(Cl)c1/C=C(\CC(=O)O)c1nc2ccccc2s1`, “inactive”; under `COc1ccc(C(=O)NCC(=O)N/N=C/C(C)=C/c2ccco2)cc1OC`, “inactive”. Regarding `N/C(=N\OS(=O)(=O)c1ccccc1)c1cccnc1`, the call was inactive. As for `CC(Sc1nc2ccccc2c(=O)n1C)C(=O)NC1CCCCC1C` (stereo not given), the compound was called inactive. Take `O=C(NCc1cccs1)c1cccnc1C(=O)O`: the outcome was inactive. In the case of `CCOCCCNS(=O)(=O)c1ccc(Br)cc1`, the call was inactive. Regarding `O=C1OCCN1C(=O)[C@H]1[C@H](c2ccc(Cl)cc2)C(c2ccccc2)=NN1c1ccccc1`, the result was inactive.

Take `COc1ccc(N2CCN(C(=O)C3CCCN(S(=O)(=O)c4cccc5cccnc45)C3)CC2)cc1` (stereo not given): the compound was called inactive. For the compound `O=C(Nc1ccc2c(c1)OCCO2)N1CCN(c2ccc(F)cc2)CC1`, the compound was classed as inactive.

In the case of `COc1ccc(Cn2nnnc2C(c2cc3ccc(OC)cc3[nH]c2=O)N2CCC(C)CC2)cc1` (stereo not given), the outcome was inactive.

With `Cc1ccc(S(=O)(=O)N(CC(=O)Nc2ccccc2-c2ccccc2)c2ccc(C)cc2C)cc1`, the compound was classed as inactive. As for `CCS(=O)(=O)c1ccc(NC(=O)c2ccccc2Cl)c(O)c1`, the outcome was inactive. Consider `CCn1c(CCn2c3ccccc3c3ccccc32)n[nH]c1=S`, for which the compound was called inactive. As for `CC(=O)NC(Cc1ccc(F)c(F)c1)C(=O)NC1CCN(c2c(Cc3ccccc3)c(C)nc3ncnn23)CC1` (stereo not given), the result was inactive. With `O=C(Nc1cc(F)ccc1F)C1CCCN(c2ncnc3c2nc2n3CCCCC2)C1` (stereo not given), the compound was called inactive. For the compound `CCN(CC)S(=O)(=O)c1ccc(NC(=O)Cc2cccs2)cc1`, the compound was called inactive.

Take `Oc1ccc(/C=N/Nc2ccccc2)cc1`: the compound was called inactive. The result for `COc1ccc(-c2cc(C(F)(F)F)c3c(n2)sc2c(O)cc(=O)[nH]c23)c(OC)c1` reads “inactive”. `CC(C)c1cccc(C(C)C)c1OC(=O)[C@H]1OC(C(C)(C)C)=C[C@@H]1c1ccccc1`: the outcome was inactive. Consider `COC(=O)CN1C(=O)C(O)=C(C(C)=O)C1c1ccc([N+](=O)[O-])cc1` (stereo not given), for which the call was inactive.

With `Cc1c(N2C(=O)c3cccc4cccc(c34)C2=O)c(=O)n(-c2ccccc2)n1C`, the call was inactive.
